Laboratory results reported in PubChem BioAssay (NCI).
“And” between values parts separate entries of the source, which are not always exact repeats. Equal values may be shown once. The panel holds about 79,000 compounds, 15% with a hit somewhere; the sample as a whole holds those more often. The source made the active and inactive calls. No stated cut-off is given here; in the data, active means growth inhibition above about 70%; inactive means the rest.

What was measured:
[1] = NCI Yeast Anticancer Drug Screen. Data for the rad50 strain (AID 155);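 further: 0% = growth of vehicle-only cultures of the same strain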; details: S. cerevisiae rad50 strain growth inhibition, stronger effect = higher value
In short: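 Yeast carrying a defined DNA repair defect were exposed to test compounds, and growth was compared with vehicle-treated controls to give percent inhibition.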

[2] = NCI Yeast Anticancer Drug Screen. Data for the mec2-1 strain (AID 157); details: S. cerevisiae mec2-1 strain, stronger effect = higher value
In short: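 Strain: mec2-1 (DNA repair/cell cycle alteration). Compound exposure, then growth measured; inhibition expressed relative to vehicle.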

[3] = NCI Yeast Anticancer Drug Screen. Data for the sgs1 mgt1 strain (AID 161);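 further: 0% = growth of cultures given vehicle only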; details: S. cerevisiae sgs1 mgt1 strain, stronger effect = higher value
In short: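 Genetically altered yeast, compound exposure, growth inhibition relative to vehicle.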

[4] = NCI Yeast Anticancer Drug Screen. Data for the cln2 rad14 strain (AID 165);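 further: 0% = growth equal to vehicle treated cultures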; details: S. cerevisiae cln2 rad14 strain, stronger effect = higher value
In short: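 Compounds are applied to the cln2 rad14 yeast strain, and growth is then compared with that of vehicle-treated cultures to give inhibition.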

[5] = NCI Yeast Anticancer Drug Screen. Data for the bub3 strain (AID 167); details: S. cerevisiae bub3 mutant strain, stronger effect = higher value
In short: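 Compounds were applied to a genetically altered yeast strain carrying a cell-cycle control defect. Growth inhibition was scored against vehicle-treated controls.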

[6] = NCI Yeast Anticancer Drug Screen. Data for the mlh1 rad18 strain (AID 175); details: S. cerevisiae mlh1 rad18 strain growth inhibition, stronger effect = higher value
In short: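 Read-out is yeast growth inhibition, calculated against vehicle-only controls. The compound was applied to a strain engineered with DNA damage repair alterations.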

[7] = at 5.0 µM (retest, dose inferred, filed as 0.5)
[8] = at 50.0 µM (retest, dose inferred, filed as 5.0)

Measured: growth inhibition

CC(=O)C(CN(C)C)C(c1ccccc1)c1c(O)c2ccccc2oc1=O (centres undefined)
inactive: [1]; [7] 22% | [1]; [8] 22% | [1]; at 50.0 µM 65.7% | [2]; [7] 20% | [2]; [8] 20% | [2]; at 50.0 µM 54.4% | [3]; [7] 4% | [3]; [8] 4% | [4]; [7] -4% | [4]; [8] -4% | [4]; at 50.0 µM 64% | [5]; [7] 13% | [5]; [8] 13% | [5]; at 50.0 µM 59.6% | [6]; [7] 17% | [6]; [8] 17% | [6]; at 50.0 µM 64.2%
active: [3]; at 50.0 µM 70.8%

O=C(O)c1ccc(NP(=O)(O)Oc2ccccc2)cc1 (tested in a mixture with another compound)
inactive: [1]; [7] 0% | [1]; [8] 8% | [1]; at 50.0 µM -2.15% | [2]; [7] -1% | [2]; [8] 3% | [2]; at 50.0 µM 3.45% | [3]; [7] -20% | [3]; [8] -8% | [3]; at 50.0 µM 29.9% | [4]; [7] -4% | [4]; [8] -6% | [4]; at 50.0 µM -24.8% | [5]; [7] -1% | [5]; [8] -1% | [5]; at 50.0 µM -7.8% | [6]; [7] 11% | [6]; [8] 16% | [6]; at 50.0 µM 15.2%

NP(N)(=O)Nc1ccccc1
inactive: [1]; [7] -1% | [1]; [8] -2% | [1]; at 50.0 µM 7.75% | [2]; [7] 2% | [2]; [8] -2% | [2]; at 50.0 µM -22.4% | [3]; [7] -1% | [3]; [8] -1% | [3]; at 50.0 µM -23.9% | [4]; [7] 0% | [4]; [8] -2% | [4]; at 50.0 µM 66.7% | [5]; [7] 2% | [5]; [8] -6% | [5]; at 50.0 µM -8% | [6]; [7] -2% | [6]; [8] 0% | [6]; at 50.0 µM 3.6%

COC1=C(C)C(=O)C2=C(C1=O)C(CO)N1C(C#N)C3CC4C(C1C2N1CCOC41)N3C (centres undefined)
inactive: [1]; [7] 39% | [1]; [8] 51% | [2]; [7] 9% | [2]; [8] 52% | [3]; [7] 20% | [3]; [8] 47% | [4]; [7] 44% | [5]; [7] 19% | [6]; [7] 19% | [6]; [8] 49%
active: [1]; at 50.0 µM 75.8% and 75.5% | [2]; at 50.0 µM 85.8% and 89.7% | [3]; at 50.0 µM 77.3% and 77.7% | [4]; [8] 80% | [4]; at 50.0 µM 85.1% and 85% | [5]; [8] 76% | [5]; at 50.0 µM 83.2% and 87.9% | [6]; at 50.0 µM 78.7% and 81%

CCOC(=O)N(C(=O)c1ccc([As]=O)cc1)C(=O)c1ccc([As]=O)cc1 (centres undefined)
active: [1]; [8] 98% | [1]; at 50.0 µM 99.2% | [2]; [8] 99% | [2]; at 50.0 µM 99.3% | [3]; [8] 100% | [3]; at 50.0 µM 99.5% | [4]; [8] 99% | [4]; at 50.0 µM 99% | [5]; [8] 99% | [5]; at 50.0 µM 89.3% | [6]; [8] 99% | [6]; at 50.0 µM 98.7%
inactive: [1]; [7] 8% | [2]; [7] 5% | [3]; [7] 10% | [4]; [7] -4% | [5]; [7] 11% | [6]; [7] 6%

Oc1c(Cl)c(Cl)c(Cl)c(Cl)c1Cl.[Cu+2]
active: [1]; [8] 98% | [1]; at 50.0 µM 88.5% | [2]; [8] 99% | [2]; at 50.0 µM 89.8% | [3]; [8] 98% | [3]; at 50.0 µM 81% | [4]; [8] 99% | [4]; at 50.0 µM 92.8% | [5]; [8] 97% | [5]; at 50.0 µM 89.5% | [6]; [8] 96% | [6]; at 50.0 µM 88.6%
inactive: [1]; [7] 23% | [2]; [7] 18% | [3]; [7] 31% | [4]; [7] 8% | [5]; [7] 11% | [6]; [7] 15%

CC(Br)CN1CCOCC1 (centres undefined)
inactive: [2]; [7] 25% | [3]; [7] 58% | [3]; at 50.0 µM 67.7% | [4]; [7] 14% | [4]; [8] 66% | [4]; at 50.0 µM 12.8% | [5]; [7] -10% | [5]; [8] 36% | [5]; at 50.0 µM 2.6% | [6]; [7] 66%
active: [1]; [7] 91% | [1]; [8] 97% | [1]; at 50.0 µM 94.2% | [2]; [8] 98% | [2]; at 50.0 µM 96.8% | [3]; [8] 94% | [6]; [8] 97% | [6]; at 50.0 µM 96.2%

[C-]#[O+].[C-]#[O+].[C-]#[O+].[Cl-].[Ru+2].c1ccc([PH+](CC[PH+](c2ccccc2)c2ccccc2)CC[PH+](c2ccccc2)c2ccccc2)cc1
inactive: [1]; [7] 50% | [2]; [7] 45% | [3]; [7] 55% | [4]; [7] 36% | [5]; [7] 50% | [6]; [7] 56%
active: [1]; [8] 98% | [1]; at 50.0 µM 91% | [2]; [8] 99% | [2]; at 50.0 µM 92.8% | [3]; [8] 99% | [3]; at 50.0 µM 93.1% | [4]; [8] 97% | [4]; at 50.0 µM 92.2% | [5]; [8] 98% | [5]; at 50.0 µM 92.4% | [6]; [8] 97% | [6]; at 50.0 µM 91.1%
